Results on 40 compounds are retold here after PubChem BioAssay AID651789 (National Center for Advancing Translational Sciences (NCATS), 2012).

Inconclusive results are not listed. Entries that show only a call come without a potency. Calls of active or inactive are those of the source. Calls come from the whole dose curve; as a rule, active = well fitted inhibition curve with a large enough effect; inconclusive = small, poorly fitted or top-dose-only effect; inactive = no such curve, though single readings can be large or run the other way.
Potency is the fitted concentration of half-maximal effect.

The assay is described as follows: Acumen qHTS Assay for Inhibitors of the mTORC1 Signaling Pathway in WT MEF Cells: Hit Validation. Note: nearly all actives have a fitted effect of over 60% in size. Conditions: Acumen imaging; series mostly up to 37.3 µM. The essentials:
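Read-out is immunofluorescent phospho-rpS6 (Ser235/236) normalised to PI-stained cell number, reported as % active cells using a 7.5 nM rapamycin threshold. Cells: WT or Tsc2-/-, p53-/- MEFs, compound-exposed 24 h at 37C; PI count also tracks viability.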
For orientation: In qHTS, concentration-response curves come from the screen itself.
For `Cc1cc(C)c(-c2n[nH]c3c2C(c2ccccc2F)N(Cc2ccco2)C3=O)c(O)c1` (stereo not given), the Potency entry is “inactive”.

Turning to `C=C(C)CSc1nc(-c2ccccc2)cc(-c2ccc(OC)cc2)c1C#N`, the Potency entry was “inactive”.

Take `CCN(Cc1nc(-c2ccc(OC)cc2)oc1C)S(=O)(=O)c1ccc(Cl)cc1`: the Potency result was “inactive”.

Turning to `Cc1ccc(-c2nc3sccn3c2Nc2ccc(C)c(C)c2)cc1`, the Potency entry was “inactive”.

Take `COc1ccc(Cl)cc1NC(=O)CSc1nc(-c2ccco2)cc(C(F)(F)F)n1`: the Potency entry is “inactive”.

`Cc1ccc(Nc2nnc(-c3ccc(C)c(S(=O)(=O)N4CCOCC4)c3)c3ccccc23)c(C)c1`: the Potency entry is “inactive”.

For the compound `CCc1nnc(NC(=O)c2nc(S(=O)(=O)Cc3cccc(C)c3)ncc2Cl)s1`, the Potency is 5.21 µM (active).

With `CCc1ccc(-c2nc(CSCC(=O)NCc3ccc(C)cc3)c(C)o2)cc1`, the Potency result was “inactive”.

With `C=CCc1c(C)nc2nc(SCC(=O)Nc3ccc(C)c(C)c3)nn2c1C`, the Potency was 1.17 µM (active).

Turning to `CS(=O)c1ccc(-c2nc(-c3ccc(F)cc3)c(-c3ccncc3)[nH]2)cc1` (stereo not given), the Potency entry was “inactive”.

Take `COc1ccc(OC)c(NC(=O)c2nc(S(=O)(=O)Cc3ccc(F)cc3)ncc2Cl)c1`: the Potency is 3.29 µM (active).

Turning to `CCc1nn(CC(=O)NCc2ccccc2Cl)c(=O)c2cccn12`, the Potency result is “inactive”.

For the compound `CCCCS(=O)(=O)c1oc(-c2ccc(F)cc2)nc1S(=O)(=O)c1ccc(C)cc1`, the Potency was 5.21 µM (active).

Regarding `CCCOCc1cc(CN2CCN(c3ccccc3OC)CC2)c(O)c2ncccc12`, the Potency is 1.47 µM (active).

For the compound `Cc1cc(C)c(NC(=O)c2sc3nc(C)cc(C)c3c2NC(=O)c2ccccc2)c(C)c1`, the Potency result is “inactive”.

Consider `COc1ccccc1-c1noc(CSc2nc3ccc(C)cc3[nH]2)n1`, for which the Potency result was “inactive”.

For the compound `O=C(Nc1ccc2nc(SCC(=O)N3CCCc4ccccc43)sc2c1)c1ccccc1F`, the Potency result is “inactive”.

Turning to `Cc1ccc(C(=O)CC2(O)C(=O)N(Cc3ccccc3)c3ccc(Br)cc32)cc1` (stereo not given), the Potency result is “inactive”.

As for `Cc1cccc(N2CCN(c3ncnc4c3nc3n4CCCCC3)CC2C)c1` (stereo not given), the Potency was 11.7 µM (active).

For the compound `Cn1nnnc1SCCCNCc1cccc(OCc2ccc(Cl)cc2)c1`, the Potency result was “inactive”.

Turning to `Cc1cccc(CSc2cn(CC(=O)N3CCCCCC3)c3ccccc23)c1`, the Potency entry was “inactive”.

On to `CC(C)N(C(=O)CSc1nc2ccc(Cl)cc2[nH]1)c1ccccc1`, for which the Potency entry is “inactive”.

In the case of `COc1ccc(-c2nc(S(=O)(=O)c3ccc(Cl)cc3)c(N3CCCCCC3)o2)cc1`, the Potency result is “inactive”.

Consider `CC1C(=O)Nc2ccc(S(=O)(=O)Nc3ccccc3Br)cc2NC1=O` (stereo not given), for which the Potency entry is “inactive”.

For the compound `O=C(NCC1CCN(Cc2cccc(Cl)c2)CC1)Nc1ccc(F)c(Cl)c1`, the Potency result was “inactive”.

Take `Cc1ccc(-c2nn(C)c(=O)c3ccccc23)cc1S(=O)(=O)NCCCN(C)C`: the Potency result was “inactive”.

For `O=S(=O)(c1ccccc1)n1nc(-c2ccc(Cl)cc2)nc1NCc1ccccc1`, the Potency entry is “inactive”.

As to `Cc1oc(-c2ccccc2F)nc1Cn1c(SCc2cccc(Cl)c2)nc2ccncc21`, the Potency entry is “inactive”.

As for `CCn1c(CC2C(=O)N(C)c3ccc(Br)cc32)nc2ccccc2c1=O` (stereo not given), the Potency result is “inactive”.

Regarding `Cc1cccn2c(Nc3ccccc3)c(-c3cccs3)nc12`, the Potency result is “inactive”.

In the case of `Nc1nc(Nc2ccccc2F)sc1C(=O)c1ccc(Cl)cc1`, the Potency entry is “inactive”.

As for `Cn1nc(-c2ccc(OCC(=O)Nc3ccccc3)cc2)c2ccccc2c1=O`, the Potency entry was “inactive”.

As to `O=C(Cn1c(=O)c2ccccc2n(CC(=O)Nc2ccc(Cl)cc2)c1=O)NCCc1ccccc1`, the Potency is 14.7 µM (active).

`O=C(Nc1ccc(Cl)cc1)C1CCC(CNS(=O)(=O)c2ccc(Br)s2)CC1` (stereo not given): the Potency entry was “inactive”.

Consider `COc1ccc(NC(=O)C(NC(=O)/C=C\c2ccc3c(c2)OCO3)c2ccccc2)cc1` (stereo not given), for which the Potency entry was “inactive”.

In the case of `COc1cc(CN(C(=O)COc2ccc(C)c(C)c2)c2ccccn2)cc(OC)c1OC`, the Potency entry is “inactive”.

On to `COc1cc(OC)c(NS(=O)(=O)c2ccc3c(c2)CCCN3C(C)=O)cc1Cl`, for which the Potency result is “inactive”.

As for `Cc1ccccc1C(=O)N1CCN(CCc2ccccn2)CC1`, the Potency result is “inactive”.

Consider `CC1C(=O)N2CCCc3cc(S(=O)(=O)Nc4ccc(Br)cc4F)cc1c32` (stereo not given), for which the Potency was 2.07 µM (active).

For `Cc1cccc(CSCCNC(=O)CN(c2ccccc2)S(=O)(=O)N(C)C)c1`, the Potency entry was “inactive”.
